This note sets out measurements from PubChem BioAssay.

Assay [1] can be described thus: E. coli DRC41 culture turbidity changes, primary screen, E. coli filamentation inducer project, strain DRC41, OD650, 48 h (AID 1152).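 Note: E. coli MC1000 strain DRC41 lacking acrAB efflux pump and sulA.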 The note with it: E. coli DRC41 (acrAB sulA), higher = more signal, called active from +8 up or from −8 down.
Assay [2] can be described thus: small-molecule binders of probe aLefty1, primary screen, biochemical, small-molecule microarray, 635/667 nm fluorescence (AID 1153).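 Note: score merges spot fluorescence with signal-to-noise ratio from the scanned slide images.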 The note with it: higher = more signal.
The nature of assay [3]: PSAC antagonists in infected red cells, primary screen, cell-based, P. falciparum Indochina, OD700, 1 h (AID 1154). The note with it: P. falciparum Indochina infected RBC osmotic lysis, higher = more signal, called active from +8 up or from −8 down.
Assay [4] in a line: PSAC antagonists in infected red cells, primary screen, cell-based, P. falciparum Indochina, OD700, 2 h (AID 1155).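 Note: lysis reports solute entry through the parasite surface anion channel PSAC; channel blockers reduce lysis of infected cells.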 Conditions: P. falciparum Indochina infected erythrocytes, osmotic lysis OD700; higher = more signal, called active from +8 up or from −8 down.
The nature of assay [5]: osmotic lysis modulators in infected erythrocytes, primary screen, PSAC antagonist project, cell-based, P. falciparum Indochina, OD700, 3 h (AID 1156). The note with it: higher = more signal, called active from +8 up or from −8 down.
A short description of assay [6]: PSAC antagonists in infected red cells, primary screen, cell-based, P. falciparum Indochina, OD700, 18 h (AID 1157). The note with it: P. falciparum Indochina infected erythrocytes, osmotic lysis OD700, 18 h; higher = more signal, called active from +8 up or from −8 down.
Assay [7] is described as follows: modulators of S6 phosphorylation in cells, primary screen, cell-based, A549, cytoblot, luminescence, serum-stimulated (AID 1158).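 Note: serum-stimulated A549 lung adenocarcinoma cells; signal is phosphorylated S6 detected by cytoblot immunostaining with HRP secondary.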 Conditions: A549 phospho-S6 cytoblot, 5 h, higher = more signal.
Assay [8] concerns the target NADPH oxidase 2 (Homo sapiens) (UniProt P04839). Description: NOX2-dependent H2O2 signal modulators, primary screen, NOX inhibitor project, cell-based, HEK293-NOX2, PMA-stimulated, Amplex Red fluorescence (AID 1159). Note: test concentration not given here. Conditions: 45 min, higher = more signal, called active from +8 up or from −8 down.
Assay [9] deals with NADPH oxidase 4 (Homo sapiens) (UniProt Q9NPH5). As to the kind of experiment: NOX4-dependent H2O2 signal modulators, primary screen, NOX inhibitor project, cell-based, HEK293-NOX4, tetracycline-induced, Amplex Red fluorescence (AID 1160). Conditions: 45 min, higher = more signal, called active from +8 up or from −8 down.
Chain of NADPH oxidase 4 (Homo sapiens) (Q9NPH5 whole entry, looked up): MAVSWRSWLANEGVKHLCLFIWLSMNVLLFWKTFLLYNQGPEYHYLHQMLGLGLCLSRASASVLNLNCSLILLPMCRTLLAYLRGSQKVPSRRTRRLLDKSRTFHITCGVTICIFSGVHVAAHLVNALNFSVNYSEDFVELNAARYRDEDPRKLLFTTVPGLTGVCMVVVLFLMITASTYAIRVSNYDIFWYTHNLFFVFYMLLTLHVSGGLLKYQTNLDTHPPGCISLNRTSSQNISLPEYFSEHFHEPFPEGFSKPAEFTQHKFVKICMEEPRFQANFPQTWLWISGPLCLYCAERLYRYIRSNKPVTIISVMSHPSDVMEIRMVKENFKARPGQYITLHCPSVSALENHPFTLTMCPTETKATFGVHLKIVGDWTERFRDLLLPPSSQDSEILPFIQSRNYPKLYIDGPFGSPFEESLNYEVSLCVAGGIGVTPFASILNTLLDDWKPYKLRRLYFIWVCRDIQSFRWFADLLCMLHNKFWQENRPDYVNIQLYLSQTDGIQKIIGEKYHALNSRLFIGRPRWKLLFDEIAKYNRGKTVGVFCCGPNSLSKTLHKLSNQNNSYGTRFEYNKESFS
Assay [10] deals with NADPH oxidase 5 (Homo sapiens) (UniProt Q96PH1). As to the kind of experiment: NOX5-dependent H2O2 signal modulators, primary screen, NOX inhibitor project, cell-based, HEK293-NOX5, Amplex Red fluorescence (AID 1161). Conditions: HEK293-NOX5, ionomycin, 45 min, higher = more signal.
Chain of NADPH oxidase 5 (Homo sapiens) (Q96PH1 whole entry, looked up): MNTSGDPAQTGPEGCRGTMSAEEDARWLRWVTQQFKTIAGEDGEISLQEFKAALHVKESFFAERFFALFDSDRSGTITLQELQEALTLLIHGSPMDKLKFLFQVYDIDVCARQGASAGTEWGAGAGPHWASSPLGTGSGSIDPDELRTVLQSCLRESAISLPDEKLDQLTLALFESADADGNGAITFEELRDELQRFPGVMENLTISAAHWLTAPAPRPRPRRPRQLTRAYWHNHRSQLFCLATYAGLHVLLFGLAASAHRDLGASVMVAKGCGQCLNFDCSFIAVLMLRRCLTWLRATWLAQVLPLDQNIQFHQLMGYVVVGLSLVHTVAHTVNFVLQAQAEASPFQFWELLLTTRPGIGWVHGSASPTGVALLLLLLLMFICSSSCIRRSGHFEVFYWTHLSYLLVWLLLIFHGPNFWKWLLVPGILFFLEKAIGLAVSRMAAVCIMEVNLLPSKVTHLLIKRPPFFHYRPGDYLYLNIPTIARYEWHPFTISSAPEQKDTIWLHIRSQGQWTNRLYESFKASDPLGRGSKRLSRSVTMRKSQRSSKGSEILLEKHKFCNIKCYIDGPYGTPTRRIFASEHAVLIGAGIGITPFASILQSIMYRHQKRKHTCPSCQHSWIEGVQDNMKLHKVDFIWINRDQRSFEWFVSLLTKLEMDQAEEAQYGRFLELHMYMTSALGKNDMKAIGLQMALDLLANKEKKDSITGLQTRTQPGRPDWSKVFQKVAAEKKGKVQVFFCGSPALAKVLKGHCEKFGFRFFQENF

Active and inactive are the calls of the source.

Chain of NADPH oxidase 2 (Homo sapiens) (P04839 whole entry, looked up): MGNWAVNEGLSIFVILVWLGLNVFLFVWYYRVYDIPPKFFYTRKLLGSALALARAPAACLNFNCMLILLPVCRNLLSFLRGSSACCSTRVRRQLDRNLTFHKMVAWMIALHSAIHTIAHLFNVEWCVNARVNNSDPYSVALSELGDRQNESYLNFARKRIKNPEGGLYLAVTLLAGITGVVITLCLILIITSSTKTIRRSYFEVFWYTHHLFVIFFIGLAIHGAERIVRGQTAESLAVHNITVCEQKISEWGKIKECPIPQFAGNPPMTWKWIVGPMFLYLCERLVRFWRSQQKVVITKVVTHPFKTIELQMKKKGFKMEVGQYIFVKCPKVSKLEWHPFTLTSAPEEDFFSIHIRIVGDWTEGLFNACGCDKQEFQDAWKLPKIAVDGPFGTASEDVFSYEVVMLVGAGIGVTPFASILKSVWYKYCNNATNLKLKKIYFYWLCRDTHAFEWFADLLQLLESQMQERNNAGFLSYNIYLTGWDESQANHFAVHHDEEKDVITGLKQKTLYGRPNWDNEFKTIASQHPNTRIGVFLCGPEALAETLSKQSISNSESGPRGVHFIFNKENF

With `O=C(CCCCCCC(=O)Nc1ccccc1)N/N=C/c1ccccc1`, the z-score in [1] was -0.362 (inactive); in assay [3], 24 (active); in [4], 10.9 (active); in assay [5], 0.0998 (inactive); in [6], 0.992 (inactive); in assay [7], -0.0886. In addition, the z-score in assay [8] is -0.3 (inactive); in assay [9], -0.0411 (inactive); in [10] it was -0.185. In assay [2], the composite z-score is -0.24.

For the molecule `C=C(/C(=C/C[C@@H](OC(=O)c1ccncc1)c1ccc(OCCO)cc1)c1cc(C(=O)OC)ccc1OC)C(C)C`, the z-score in [1] was 0.927 (inactive); in assay [3], 17.9 (active); in assay [4], 2.79 (inactive); in assay [5], 2.56 (inactive); in assay [6], 1.02 (inactive); in assay [7] it was 0.596. For the same molecule, the z-score in assay [8] was -2.45 (inactive); in [9], -1.24 (inactive); in assay [10] it was -1.86. The composite z-score in assay [2] was -0.0984.

On to `CCOc1cc(C(O)C2C=CC3C(=O)N(C4CCCCC4)C(=O)C3N2Nc2ccc(OC)cc2)ccc1O` (stereo not given), for which the z-score in assay [1] is -0.0582 (inactive); in assay [3] it was 6.34 (inactive); in assay [4], 0.679 (inactive); in assay [5], 1.04 (inactive); in [6], 0.265 (inactive); in assay [7] it was -0.089. Besides, the z-score in assay [8] is -2.2 (inactive); in [9] it was -3.71 (inactive); in assay [10], -2.46. The composite z-score in assay [2] worked out at 0.666.

Turning to `COCCCNC(=O)[C@@H]1c2ccccc2C(=O)N(Cc2ccccc2C(F)(F)F)[C@H]1c1ccc(CO)cc1`, the z-score in [1] was 0.938 (inactive); in assay [3] it was 1.14 (inactive); in assay [4], 0.165 (inactive); in [5] it was 0.0034 (inactive); in assay [6], -0.0633 (inactive); in [7], 0.0987. Moreover, the figures for the z-score in assay [8], in assay [9] and in assay [10] were -0.214 (inactive), 0.732 (inactive) and 0.498, respectively. The composite z-score in assay [2] was -0.198.

Regarding `C[N+](C)(C)CCCC[C@@H]1NC(=O)[C@@H]2C[C@H](C(=O)O)[C@H](c3ccc(O)cc3)N2C1=O`, the z-score in assay [1] is -0.105 (inactive); in [3] it was 0.277 (inactive); in [4], 0.156 (inactive); in [5] it was -0.0003 (inactive); in assay [6] it was 0.0583 (inactive); in assay [7], 0.423. Besides, the z-score was -0.0831 (inactive) in [8], -0.223 (inactive) in assay [9] and 0.903 in assay [10]. For the same molecule, in assay [2], the composite z-score is -0.248.

`C[C@]1(C(=O)O)c2ccccc2C(=O)N(Cc2ccccc2)[C@H]1c1ccc(CO)cc1`: the z-score in assay [1] was 0.576 (inactive); in [3], 3.5 (inactive); in assay [4], 0.52 (inactive); in assay [5] it was 1.06 (inactive); in assay [6], 0.548 (inactive); in assay [7] it was -0.0555. In addition, the values for the z-score in assay [8], in [9] and in assay [10] were 0.67 (inactive), 0.917 (inactive) and 0.42, respectively. The composite z-score in assay [2] is -0.147.

In the case of `Cc1ccc(S[C@]2(C(=O)NCC(F)(F)F)CC(=O)N(Cc3ccccc3)[C@@H]2c2ccc(CO)cc2)cc1`, the z-score in assay [1] is -0.009 (inactive); in assay [3], 1.6 (inactive); in assay [4], -0.821 (inactive); in assay [5], 1.56 (inactive); in assay [6], -1.73 (inactive); in assay [7] it was 1.98. Further, the z-score is -0.599 (inactive) in assay [8], 0.488 (inactive) in assay [9] and -1.68 in [10]. Further, the composite z-score in [2] was 0.0413.

Take `Cc1ccc(C(C)CC(O)C2C=CC3C(=O)N(c4ccccc4)C(=O)C3N2Nc2ccc(C(C)C)cc2)o1` (stereo not given): the z-score is -1.84 (inactive) in [1]; 1.45 (inactive) in assay [3]; 0.871 (inactive) in [4]; 0.948 (inactive) in assay [5]; 0.631 (inactive) in assay [6]; -1.31 in assay [7]. Moreover, the z-score in assay [8] is -0.831 (inactive); in assay [9] it was -2.34 (inactive); in assay [10], -3.53. The same molecule returned a composite z-score in [2] of 0.629.

Take `C=CCOC(=O)[C@H]1[C@@H]2C(=O)O[C@@H](c3ccccc3)[C@@H](c3ccccc3)N2[C@@H](c2ccc(OCCOC(=O)[C@H]3C[C@H]4C(=O)N[C@@H](Cc5ccccc5)C(=O)N4[C@H]3c3ccc(O)cc3)cc2)[C@]12C(=O)Nc1ccc(I)cc12`: the z-score in assay [1] was -0.783 (inactive); in assay [3], 4.04 (inactive); in assay [4], 2.09 (inactive); in [5], 0.28 (inactive); in assay [6], 1.06 (inactive); in [7] it was -0.481. Moreover, the z-score in assay [8] is 2.07 (inactive); in assay [9], 1.18 (inactive); in assay [10] it was 2.35. Moreover, in assay [2], the composite z-score was -0.0162.

As to `O=C1C[C@@](C(=O)NCC(F)(F)F)(c2ccc([N+](=O)[O-])cc2)[C@@H](c2ccc(CO)cc2)N1C1CCCCC1`, the z-score is -0.0786 (inactive) in assay [1]; 1.18 (inactive) in [3]; -0.105 (inactive) in assay [4]; 1.29 (inactive) in assay [5]; -0.0879 (inactive) in assay [6]; -0.429 in assay [7]. Also, the z-score in assay [8] is 0.166 (inactive); in assay [9], 0.24 (inactive); in [10] it was 0.104. In addition, the composite z-score in assay [2] was 0.517.

Turning to `COC(=O)[C@@]1(Cc2ccc(F)cc2)[C@H]2c3cc(C(=O)N4CCCC4)n(CCF)c3C[C@H]2CN1C(=O)c1ccccc1`, the z-score in assay [1] was -0.379 (inactive); in [3] it was 6.17 (inactive); in [4], 0.237 (inactive); in [5], 0.423 (inactive); in assay [6], 0.715 (inactive); in [7] it was 0.563. Moreover, the z-score in [8] is 0.6 (inactive); in assay [9] it was -0.248 (inactive); in [10], -0.159. In assay [2], this molecule registered a composite z-score of 2.02.

`CC(C)c1ccc(NN2C(C(O)c3ccco3)C=CC3C(=O)N(c4ccccc4)C(=O)C32)cc1` (stereo not given): the z-score in [1] was -0.302 (inactive); in assay [3], 6.96 (inactive); in assay [4] it was 1.93 (inactive); in [5], 0.626 (inactive); in [6], 1.29 (inactive); in [7], -0.694. Moreover, the z-score in assay [8] is -1.67 (inactive); in assay [9], -1.95 (inactive); in [10], -1.88. In [2], this molecule showed a composite z-score of 0.409.
